Bioassay records deposited in PubChem by National Center for Advancing Translational Sciences (NCATS).
Pf growth 96h: P. falciparum growth inhibition at 96 hour, primary screen for plastid delayed-death inhibitors; Potency, µM (top dose mostly 28.7 µM), for the others: top-dose activity change, negative = inhibition, actives largely listed as inhibitors; AID 504834; actives 6.9% (n = 320,000); P. falciparum luciferase reporter growth, 96 h; also: % is scaled to controls: 0 for no effect and ±100 for the full control effect
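Parasite growth measured via integrated firefly luciferase reporter in P. falciparum. Infected erythrocytes at 2% hematocrit, 0.05% parasitemia final were treated 96 hours at 37 C under 5% CO2, and luminescence was read.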
NS1 inh: influenza NS1 inhibition | Potency, µM (highest dose often 46.1 µM), inactives show top-dose activity, positive = more growth | actives 0.4% (n = 270,000); calls by dose curve; also: actives are rising curves; nearly all actives have a fitted effect of over 50% in size
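Read-out: OD600 growth recovery of NS1-expressing budding yeast. Cells grown overnight at 30C in -URA glucose medium, washed, resuspended and diluted 1:100 in 2% galactose assay medium, pH 6.0. Same strain lacking NS1 served as positive control.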
Pf growth 48h: P. falciparum growth inhibition at 48 hours (one generation); actives 5.9% (n = 310,000); AID 504832; Potency, µM (titrated, usually from 28.7 µM), for the others: top-dose activity change, negative = inhibition, most hits filed as inhibitors; P. falciparum luciferase growth in erythrocytes, 48 h; also: % is scaled to controls: 0 for no effect and ±100 for the full control effect
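Luciferase-expressing parasites in RBCs, 2% Hct / 0.1% parasitemia final; RPMI 1640 + 0.5% Albumax; 37 C, 5% CO2, one generation; luminescence read-out, lower signal = inhibition.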
HCV inh: inhibitors of hepatitis C virus infection. Huh7.5.1 HCVcc-Cre infection, luciferase reporter, 44 h. actives 3.4% (n = 340,000). Potency, µM (top dose mostly 41.8 µM), inactives show at the highest dose activity change, negative = inhibition, actives largely listed as inhibitors; also: % is scaled to controls: 0 for no effect and ±100 for the full control effect
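Seed cells (1,000/well) for 4 h; treat with compound and infect with HCVcc-Cre, moi about 0.5. Incubate 44 h, then detect luciferase activity.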
AMA1 RON2 block: inhibitors of Plasmodium falciparum AMA1-RON2 interaction; AlphaScreen AMA1-biotinylated RON2 peptide binding; Potency, µM (series often up to 58.2 µM), inactives show at the top dose activity change, negative = inhibition, usual class: inhibitors; actives 0.2% (n = 360,000); AID 720542;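 also: 0% = vehicle wells and -100% = peptide control; nearly all actives have a fitted effect of over 45% in size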
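AMA1 (3D7) with his tag at 25 nM final met compounds first, then biotinylated RON2 peptide at 25 nM; detection used donor plus acceptor beads, 10 µg/mL apiece, read by AlphaScreen after 30 min at room temperature.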
SARS PLP yeast: inhibitors of SARS-CoV papain-like protease in yeast; AID 485353; S. cerevisiae expressing SARS-CoV PLpro, growth rescue; Potency, µM (titrated, usually from 32.9 µM), without a hit: at the highest dose activity, positive = growth rescue, actives largely listed as activators; actives 0.19% (n = 330,000); calls by dose curve; also: 0% is about no effect; nearly all actives have a fitted effect of over 55% in size
* = called active by the depositor; [ ] = another dose, or the depositor's remark. Most compounds without a hit are left out; they make up all but 12% or so of the library. Unless noted, calls follow the shape of the dose curve; as a rule, active = well fitted curve in the direction sought with a large enough effect; inconclusive = small, poorly fitted or top-dose-only effect, or another doubt; inactive = no such curve, though single readings can be large; an effect the other way counts as inactive or inconclusive. Potency is read from the fitted curve at half-maximal effect.

What do the screens show for `O=C(NNC(=S)NC1CCCCC1)c1ccccc1O`?
Pf growth 96h: 2.3µM*; Pf growth 48h: 39%; HCV inh: inconclusive; AMA1 RON2 block: -55%; SARS PLP yeast: inconclusive

How did CCCOc1cccc(C2C(C(=O)c3cccs3)=C(O)C(=O)N2CCN2CCOCC2)c1 (centres undefined) do in these assays?
Pf growth 96h: -15%; NS1 inh: 3%; Pf growth 48h: 21%[0.00184 µM]; HCV inh: 13%; AMA1 RON2 block: -7%; SARS PLP yeast: 1%

Results for COc1cc(OC)cc(C(=O)NC(C(=O)Nc2ccc3nc(C)sc3c2)C(C)C)c1 (centres undefined) ?
Pf growth 96h: 6.6µM*; Pf growth 48h: 3.3µM*; HCV inh: inconclusive; AMA1 RON2 block: -2%; SARS PLP yeast: 10%

Results for CC(C)/C(=N/Nc1ccccc1[N+](=O)[O-])c1ccccc1 ?
Pf growth 96h: 8.3µM*; NS1 inh: -9%; Pf growth 48h: 7%; HCV inh: inconclusive; AMA1 RON2 block: inconclusive; SARS PLP yeast: -1%

How did COc1ccccc1CNC(=O)CCCc1nnc2n(C)c(=O)c3sccc3n12 do in these assays?
Pf growth 96h: -17%; NS1 inh: 6%; Pf growth 48h: 14%; HCV inh: -5%; AMA1 RON2 block: 7%; SARS PLP yeast: 2%

What do the screens show for `CO[C@@]12[C@H](COC(N)=O)C3=C(C(=O)C(C)=C(N)C3=O)N1C[C@@H]1N[C@@H]12`?
Pf growth 96h: 5.2µM*; Pf growth 48h: 13µM*; HCV inh: 6%; AMA1 RON2 block: -5%

How did Cc1cc2c3c(c1C)C1(C(=O)N3C(C)(C)CC2C)C(C#N)=C(N)Oc2cc(O)ccc21 (centres undefined) do in these assays?
Pf growth 96h: 10µM*; NS1 inh: -12%; HCV inh: -7%; AMA1 RON2 block: -7%; SARS PLP yeast: 10%

What do the screens show for `COc1ccc(-n2c(C)nc3sc4c(c3c2=O)CCC4)cc1`?
Pf growth 96h: 4.7µM*; Pf growth 48h: 14%; HCV inh: 0%; AMA1 RON2 block: -19%; SARS PLP yeast: -13%

Results for CC(NC(=O)C1CC(=O)N(c2ccc3c(c2)OCCO3)C1)c1ccccc1 (centres undefined) ?
AMA1 RON2 block: 8%

Results for CCN(CC)S(=O)(=O)c1ccc(NC(=O)CN(c2ccc(OC)cc2OC)S(C)(=O)=O)cc1 ?
Pf growth 96h: -25%; NS1 inh: -39%; Pf growth 48h: 9.3µM*; HCV inh: -1%; AMA1 RON2 block: 12%; SARS PLP yeast: -5%

What do the screens show for `c1ccc2c(c1)CCC[C@@H]2C1=NCCN1`?
Pf growth 96h: -1%; Pf growth 48h: 5%

How did CN1CCN(CCCNC(=O)c2cn(C3CCCCC3)c(=O)c3c2c2ccccc2n3C)CC1 do in these assays?
Pf growth 96h: 21%; NS1 inh: 0%; HCV inh: -14%; AMA1 RON2 block: -8%; SARS PLP yeast: 7%

What do the screens show for `Cc1ccc(N=Cc2cccc(O)c2O)c(C)c1`?
Pf growth 96h: 12µM*; NS1 inh: -57%; Pf growth 48h: inconclusive; SARS PLP yeast: -15%

Results for N=c1c2c(ncn1Cc1ccco1)Oc1cc(O)ccc1C2c1ccccc1 (centres undefined) ?
Pf growth 96h: inconclusive; NS1 inh: 8%; Pf growth 48h: 12µM*; HCV inh: inconclusive; AMA1 RON2 block: 5%; SARS PLP yeast: 1%

What do the screens show for `O=C1[C@H]2[C@@H](c3ccc(F)cc3)N3C(=O)N(c4ccccc4)C(=O)[C@@]3(Cc3ccc(Cl)cc3)[C@H]2C(=O)N1C1CCCCC1`?
Pf growth 96h: inconclusive; NS1 inh: -9%; Pf growth 48h: inconclusive; HCV inh: -8%; AMA1 RON2 block: 7%; SARS PLP yeast: -4%

What do the screens show for `CCN(CC)S(=O)(=O)c1ccc(-c2nnc(SCc3nnc(-c4ccccc4)o3)o2)cc1`?
Pf growth 96h: 3.7µM*; NS1 inh: 1%; Pf growth 48h: 0%; HCV inh: -4%; AMA1 RON2 block: 5%; SARS PLP yeast: -4%

How did COc1ccc(/C=C2\Sc3ccc(C(=O)N4CCc5ccccc5C4)cc3N(C)C2=O)cc1 do in these assays?
Pf growth 96h: inconclusive; NS1 inh: 13%; Pf growth 48h: 4%; HCV inh: 12%; SARS PLP yeast: 21%

How did C=C(C)CSc1[nH]c(=O)cc(C)c1C#N do in these assays?
Pf growth 96h: 415%; NS1 inh: 1%; Pf growth 48h: 50%; HCV inh: 20%; AMA1 RON2 block: 2%; SARS PLP yeast: -1%

What do the screens show for `c1ccc(-c2noc(-c3cccnc3)n2)cc1`?
Pf growth 96h: 12µM*; NS1 inh: -3%; Pf growth 48h: 179%; HCV inh: -1%; AMA1 RON2 block: 1%

What do the screens show for `O=C1C(c2ccccc2)C(c2ccccc2)NC(c2ccccc2)C1c1ccccc1` (centres undefined)?
Pf growth 96h: 0%; NS1 inh: 0%; Pf growth 48h: 1.9µM*; HCV inh: -4%; AMA1 RON2 block: -7%; SARS PLP yeast: 1%

What do the screens show for `O=C(CSc1cccc[n+]1[O-])Nc1ccc(N2CCOCC2)cc1`?
Pf growth 96h: 25%; Pf growth 48h: 13%; SARS PLP yeast: 1%

Results for COc1ccccc1C(=O)NCCSCc1ccccc1Cl ?
Pf growth 96h: 2.9µM*; NS1 inh: -58%; Pf growth 48h: 7.4µM*; HCV inh: inconclusive; AMA1 RON2 block: -19%; SARS PLP yeast: -13%

Results for CCC(C(=O)NC1CCCC1)N(C(=O)Cn1nnc(-c2ccc(C)o2)n1)c1ccc(OC)cc1 (centres undefined) ?
Pf growth 96h: 27%; NS1 inh: 20%; Pf growth 48h: inconclusive; HCV inh: -6%; AMA1 RON2 block: 4%; SARS PLP yeast: 2%

How did COc1ccc(NC(=O)N2CCCC2C(=O)NCc2cccs2)cc1 (centres undefined) do in these assays?
Pf growth 96h: 0%; NS1 inh: -7%; Pf growth 48h: 17%; HCV inh: 8%; AMA1 RON2 block: 17%; SARS PLP yeast: -3%

Results for O=C(Nc1ccccc1)c1cc([N+](=O)[O-])ccc1NC1CCCCC1 ?
Pf growth 96h: inconclusive; NS1 inh: 4%; Pf growth 48h: 8.3µM*; HCV inh: inconclusive; AMA1 RON2 block: -9%; SARS PLP yeast: -6%

How did COc1ccc(CCn2c(=N)c(C(=O)NCCN3CCOCC3)cc3c(=O)n4ccccc4nc32)cc1OC do in these assays?
Pf growth 96h: inconclusive; NS1 inh: 1%; Pf growth 48h: inconclusive; HCV inh: 18%; AMA1 RON2 block: 63%; SARS PLP yeast: -1%

Results for COC(=O)Cn1c(C(=O)N2CCCC2)cc2c1C[C@H]1CN(C(=O)c3ccccc3)[C@@](Cc3ccc(OC)cc3)(C(=O)OC)[C@@H]21 ?
AMA1 RON2 block: -3%
